Screens (PubChem BioAssay)
CYP2C9 inhib = blockers of cytochrome P450 2C9 activity – biochemical, luminescence, ADME assay, primary screen; P11712; CYP2C9 Supersomes, luciferin-H conversion; inhibition, % at 5 µM; 20% of 96,000 active;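 active = blocking of liver enzyme CYP2C9 beyond about 50% at 5 µM, limit read from the data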
CYP2C19 activ = human CYP2C19 activators, primary screen, biochemical, luminescence. 96,000 tested, under 10 active. activation factor at 5 µM. AID 1025, 2008. Cytochrome P450 2C19 (Homo sapiens), P33261. recombinant CYP2C19, luciferin-H EGE luminescence; active compounds read high; 0 = fully inhibited enzyme, 1 = untreated enzyme;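 active = activation factor of at least 2 at 5 µM in the primary screen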
Target sequence (P33261 whole entry, looked up): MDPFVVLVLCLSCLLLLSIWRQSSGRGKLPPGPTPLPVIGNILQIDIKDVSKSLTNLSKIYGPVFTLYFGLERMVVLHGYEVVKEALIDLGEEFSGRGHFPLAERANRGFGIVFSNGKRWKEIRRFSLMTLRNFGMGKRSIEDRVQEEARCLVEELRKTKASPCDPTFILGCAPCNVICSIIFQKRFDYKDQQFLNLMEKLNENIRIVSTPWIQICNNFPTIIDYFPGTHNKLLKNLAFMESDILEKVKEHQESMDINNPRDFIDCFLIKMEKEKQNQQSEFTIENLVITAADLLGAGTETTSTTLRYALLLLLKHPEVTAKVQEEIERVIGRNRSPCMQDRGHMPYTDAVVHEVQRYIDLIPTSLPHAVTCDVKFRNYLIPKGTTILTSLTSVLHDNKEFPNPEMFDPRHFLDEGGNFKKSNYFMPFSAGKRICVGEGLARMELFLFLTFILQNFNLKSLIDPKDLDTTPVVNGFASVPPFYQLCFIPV
CYP2C19 inhib = blockers of cytochrome P450 2C19 activity – biochemical, luminescence, ADME assay, primary screen; P33261; CYP2C19 Supersomes, luciferin-H EGE luminescence, 30 min; inhibition, % at 5 µM; 21% of 96,000 active; AID 778, 2007;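 active = CYP2C19 inhibition above a set limit at 5 µM in the primary screen, cut at about 50% in these data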
sEH inhibitor = soluble epoxide hydrolase inhibitors, primary screen, biochemical, human sEH; inhibition, % at 2 µM; 0.34% of 91,000 active; Bifunctional epoxide hydrolase 2 (Homo sapiens), P34913; AID 707, 2007; recombinant human sEH enzymatic activity assay; in the data active = inhibition above about 80%
CYP2C9 activ = human CYP2C9 activators, primary screen, biochemical, luminescence. Cytochrome P450 2C9 (Homo sapiens), P11712. recombinant CYP2C9, luciferin-H conversion; active compounds read high; factor 1 = untreated enzyme, 0 = blocked. activation factor at 5 µM. 1.4% of 96,000 active. AID 1024, 2008;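 active = activation factor of 2 or more for CYP2C9 at a 5 µM dose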
sEH act = soluble epoxide hydrolase activators, primary screen, biochemical, human sEH; AID 717, 2007; Bifunctional epoxide hydrolase 2 (Homo sapiens), P34913; 0.04% of 91,000 active; activation, % at 2 µM; purified human sEH enzymatic activity, activator screen; in the data active = activation above about 37%
Each line names hits and unclear results; the compound was inactive in the other large screens. Compounds with a hit are over-represented: about 27% of the library has one in this group of screens.

CCn1c(SCC(=O)Nc2nc(C)cs2)nnc1-c1ccoc1C	CYP2C19 inhib 75
CCOC(=O)c1nnn(-c2nc(N3CCCC3)nc(N3CCCC3)n2)c1-c1ccccc1	CYP2C19 inhib 51
CCCCc1nc2sc3c(SCC(=O)NCc4ccco4)ncnc3c2c2c1CCC2	CYP2C9 inhib 81.8, CYP2C19 inhib 58.5
CCC(CC)C(=O)Nc1cccc(C(=O)Nc2ccc3c(c2)OCO3)c1	CYP2C9 inhib 87.8, CYP2C19 inhib 84.0 (no result: sEH inhibitor, sEH act)
CC1(C)C=C(c2ccc(O)cc2)CC(C)(C)N1	none
CCOc1ccccc1C1C(C(=O)Nc2ccccc2OC)=C(C)Nc2nnnn21 (stereo not drawn)	CYP2C9 inhib 51.8, CYP2C19 inhib 88.2 (no result: sEH inhibitor, sEH act)
CCCCC(c1nnnn1CCOC)N1CCN(C(=O)c2ccco2)CC1 (stereo not drawn)	CYP2C9 inhib 55, CYP2C19 inhib 80 (no result: sEH inhibitor, sEH act)
CCC(c1nnnn1Cc1ccco1)N(CCc1ccccc1)Cc1cc2cc(C)ccc2[nH]c1=O (stereo not drawn)	none (no result: sEH inhibitor, sEH act)
CCOc1nc(S(=O)(=O)c2ccc(C)cc2)c(Cl)s1	CYP2C19 inhib 83.2
COc1ccc(OCC(=O)Nc2ccc(N3CCOCC3)c(Cl)c2)cc1	CYP2C9 inhib 65
Cc1cc(C)c(NC(=O)CSc2nnc(-c3ccncc3)n2Cc2ccco2)c(C)c1	none
COCCN(C(=O)Cc1cccs1)c1nnc(-c2ccncc2)s1	CYP2C9 inhib 73, CYP2C19 inhib 98
CCc1cc2c(CN3CCN(CCO)CC3)cc(=O)oc2cc1O	none
CCCN(CCC)C(=S)NC(=O)c1ccc(Cl)cc1Cl	none
CCOC(=O)C(/C=C(\C#N)C(=O)OCC)=C(/N)N1CCN(c2ccc(Cl)cc2)CC1	none
CCOC(=O)C1CCN(CC(O)COc2ccc(C(=O)CC)cc2)CC1 (stereo not drawn)	none
COc1cccc(OC)c1C(=O)N1CCN(Cc2ccc3c(c2)OCO3)CC1	CYP2C9 inhib 61, CYP2C19 inhib 57
C=CCN(C(=O)CN1CCOCC1)c1nc(C)c(-c2ccccc2)s1	CYP2C19 inhib 70 (no result: sEH inhibitor, sEH act)
Cc1ccc2[nH]c(=O)c(CN(CCO)C(=O)NCc3ccccc3)cc2c1	none (no result: sEH inhibitor, sEH act)
CCN(CC)CC(=O)Nc1ccc(C)cc1Br	CYP2C9 inhib 62
Fc1ccc(-c2csc3nnc(SCc4cccnc4)n23)cc1	CYP2C19 inhib 83
O=C(COC(=O)c1ccc(F)cc1)Nc1ccccc1N1CCOCC1	none (no result: CYP2C9 inhib, CYP2C19 activ, CYP2C19 inhib, CYP2C9 activ)
COc1c(N)c2ccccc2[nH]c1=O	none (no result: sEH inhibitor, sEH act)
COc1ccccc1-c1ccc(=O)n(CC(=O)NCc2ccc3c(c2)OCO3)n1	CYP2C19 inhib 56
O=C(c1cccnc1)N1C2CCC1CC(O)(c1ccc(F)cc1)C2 (stereo not drawn)	CYP2C19 inhib 52
O=C(Nc1nc(-c2ccccc2)cs1)C1COc2ccccc2O1 (stereo not drawn)	none
CCOC(=O)C(CC)Sc1nnc(COc2ccc(C)cc2)n1-c1ccccc1 (stereo not drawn)	none (no result: CYP2C9 inhib, CYP2C19 activ, CYP2C19 inhib, CYP2C9 activ)
Cc1ccc(C(=O)NC=C(Cl)Cl)cc1	none
Fc1ccccc1OCCSc1nnnn1-c1ccccc1	none
O=C(NCc1ccco1)C1CCN(S(=O)(=O)Cc2ccccc2)CC1	none (no result: CYP2C9 inhib, CYP2C19 activ, CYP2C19 inhib, CYP2C9 activ)
CCc1c(C)c2ccc(OCC(=O)OC)cc2oc1=O	CYP2C19 inhib 58.8
CCCCN(Cc1ccccc1)C(=O)c1cnc2n(c1=O)CCS2	none
c1cncc(CNc2c3c(nc4nnnn24)CCCC3)c1	CYP2C19 inhib 68 (no result: sEH inhibitor, sEH act)
COc1cc2c3nnc(-c4ccc(F)cc4)c-3cn(Cc3ccc(F)cc3)c2cc1OC	CYP2C9 inhib 77.2
CC(C)OC(=O)c1c(-c2ccc(C(C)C)cc2)csc1NC(=O)C1CCCO1 (stereo not drawn)	none
C=CCn1c(SCC(=O)OCC)nc2cc(C(=O)NCc3ccco3)ccc2c1=O	CYP2C9 inhib 54
CC(=Nc1ccc(C)c(C)c1)C1=C(O)CCC1=O	CYP2C19 inhib 54.0
Cc1cc2ncn(CCOc3ccccc3C#N)c2cc1C	CYP2C9 inhib 51, CYP2C19 inhib 77
